Many of the other results were omitted from the sample, so hits are more common in it than they were.
AmpC detergent – qHTS Inhibitors of AmpC Beta-Lactamase (assay with detergent); 370,000 compounds, 0.041% hits; Potency, µM (highest dose often 114 µM), for inactives: at the highest dose activity change, negative = inhibition, hits mostly inhibitors; P00811; AmpC hydrolysis of nitrocefin, absorbance 480 nm, 0.01% Triton;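 also: potency is read from the fitted curve at half-maximal effect; 0% = no-compound wells and -100% = no-enzyme wells; nearly all actives have a fitted effect of over 25% in size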
Target sequence (P00811 whole entry, looked up): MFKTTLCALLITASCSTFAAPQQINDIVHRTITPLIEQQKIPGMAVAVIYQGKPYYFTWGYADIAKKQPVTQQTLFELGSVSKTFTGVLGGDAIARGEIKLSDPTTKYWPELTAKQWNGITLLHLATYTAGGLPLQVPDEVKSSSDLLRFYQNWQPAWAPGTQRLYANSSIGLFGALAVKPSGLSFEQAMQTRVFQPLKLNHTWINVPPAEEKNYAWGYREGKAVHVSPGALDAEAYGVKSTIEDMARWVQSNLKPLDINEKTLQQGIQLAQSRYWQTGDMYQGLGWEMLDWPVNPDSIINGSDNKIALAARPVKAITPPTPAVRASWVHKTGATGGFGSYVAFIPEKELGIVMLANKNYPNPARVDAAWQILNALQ
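AmpC (5.3 nM in the dispensed reagent) in 20 mM phosphate pH 7.0 with 0.01% (detergent screen) or 0.0001% Triton X-100 was preincubated with compounds for 15 min at room temperature. Nitrocefin was then added from an 800 uM solution, and hydrolysis was followed at 480 nm.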
AmpC inh no detg – qHTS Inhibitors of AmpC Beta-Lactamase (assay without detergent) | P00811 | AmpC nitrocefin hydrolysis, absorbance 480 nm, 0.0001% Triton | Potency, µM (top dose mostly 57.1 µM), for the others: at the highest dose activity change, negative = inhibition, hits mostly inhibitors | 330,000 compounds, 0.52% hits | AID 485341, 2010;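 also: potency is read from the fitted curve at half-maximal effect; plate controls were no compound for no effect and no enzyme for full effect; nearly all actives have a fitted effect of over 20% in size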
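AmpC (5.3 nM in the dispensed reagent) in 20 mM phosphate pH 7.0 with 0.01% (detergent screen) or 0.0001% Triton X-100 was preincubated with compounds for 15 min at room temperature. Nitrocefin was then added from an 800 uM solution, and hydrolysis was followed at 480 nm.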
CHX counter – Cycloheximide Counterscreen for Small Molecule Inhibitors of Shiga Toxin; cell reporter, cycloheximide protein synthesis inhibition counterscreen; max response, %; 300,000 compounds, 12% hits; AID 2314, 2010; in the data active = max response mostly above about 13%, no sharp cut-off; inactive = mostly below about 14%; also: read at 38.3 µM for the half of the compounds with a filed dose; 0% is about no effect
NS1 inh – qHTS Assay for Inhibitors of Influenza NS1 Protein Function | Potency, µM (series often up to 46.1 µM), for the others: top-dose activity, positive = more growth | 270,000 compounds, 0.4% hits | AID 2326, 2010; calls by dose curve; also: potency is read from the fitted curve at half-maximal effect; actives are rising curves; nearly all actives have a fitted effect of over 50% in size
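OD600 was taken as the measure of yeast growth restored by compound in an NS1-expressing S. cerevisiae strain. Cells had been washed out of glucose medium and diluted 1:100 into galactose -URA medium, pH 6.0.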
Shiga inhibitor – A qHTS for Small Molecule Inhibitors of Shiga Toxin; Vero cells, Shiga toxin protein synthesis inhibition reporter; inhibition, % at 38.7 µM; 290,000 compounds, 9.2% hits; AID 2315, 2010; in the data active = inhibition mostly above about 28%, no sharp cut-off; inactive = mostly below about 43%; also: 0% is about no effect
Numbers without * were called inactive; ? = inconclusive; nt = no result shown; [ ] = remark or other dose. Unless noted, calls follow the shape of the dose curve; as a rule, active = well fitted curve in the direction sought with a large enough effect; inconclusive = small, poorly fitted or top-dose-only effect, or another doubt; inactive = no such curve, though single readings can be large; an effect the other way counts as inactive or inconclusive.

SMILES	AmpC detergent	AmpC inh no detg	CHX counter	NS1 inh	Shiga inhibitor
N/C(=N\OC(=O)c1ccc2c(c1)OCO2)c1cccc([N+](=O)[O-])c1	9%	-20%	31*	-1%	88
CC(C)C(=O)Nc1nnc(-c2ccco2)s1	2%	1%	29*	1%	95*
O=C(NN1C(=O)/C(=C/C=C/c2ccco2)SC1=S)c1ccccc1O	4%	16µM*	-1	-7%	-8
CCc1nnc(NC(=O)C2Cc3ccccc3CN2S(=O)(=O)c2ccc(C)cc2)s1 (stereo not drawn)	0%	-2%	37*	30%	59*
Cc1ccccc1OCc1nc2ccccc2c(=O)n1N	-7%	-14%	31*	-8%	41
C/C(=N\NC(=O)CCC(=O)Nc1ccccc1)c1cccs1	6%	-22%	-1	9%	-9
Cc1cc(OCC(=O)N(C)Cc2ccccc2)ccc1Br	?	3%	34*	-24%	56*
CCCCCn1c(=O)c(C(=O)Nc2ccccc2S(N)(=O)=O)c(O)c2ccccc21	-6%	-5%	17*	3%	84*
CC(=O)N1CCN(C2=Nc3cccc4cccc2c34)CC1	-9%	-8%	8	-3%	12
Cc1ccc(C(=O)OCC(=O)c2ccccc2)cc1	1%	-21%	23*	2%	48*
CC(Oc1ccc(Br)cc1)C(=O)N1CCc2ccccc21 (stereo not drawn)	-7%	-4%	7	5%	45
Cc1ccccc1C(=O)Nc1ccc(N2CCN(C)CC2)nc1	-9%	-8%	22*	nt	52
Cn1c(=N)n(CC(=O)c2ccccc2)c2ccccc21	4%	-2%	23*	1%	24
CC(C)Cc1nnc(NC(=O)CCN2C(=O)c3ccccc3C2=O)s1	-16%	-13%	-6	-2%	-20
c1ccc2[nH]c(C3CC3)nc2c1	4%	-5%	-2	-5%	1
O=C(Nc1ccccc1F)c1ccn[nH]1	?	-15%	22*	nt	47*
C=CCn1c(CCCOc2ccc(Cl)cc2Cl)n[nH]c1=S	-4%	-14%	19*	-23%	54*
O=C(Nc1ccc(NC(=O)c2cccs2)cc1)c1cccs1	9%	-25%	43*	27%	83*
O=C(NCCC1CCCCN1S(=O)(=O)c1ccc(F)cc1)C(=O)NCc1cccnc1 (stereo not drawn)	-4%	20%	nt	nt	nt
COc1ccc(NC(=O)Cc2coc3cc(C)ccc23)cn1	-8%	-24%	21	nt	69*
Cc1csc2nc(CSc3nncn3-c3ccccc3)c(Br)n12	8%	-22%	-2	4%	-6
COc1ccccc1CCc1nnc(CCC(=O)NC(C)Cc2cccc(C)n2)o1 (stereo not drawn)	-5%	50%	1	1%	36
O=C(O)c1ccc(-c2ccccc2C(F)(F)F)o1	?	-18%	-2	-2%	-7
COc1ccccc1N1CCN(S(=O)(=O)c2c(C)sc3ncn(CC(=O)Nc4ccc(C(F)(F)F)cc4)c(=O)c23)CC1	6%	nt	nt	nt	nt
COCCN(C(=O)CSc1nnc(-c2ccccc2F)n1N)c1c(N)n(Cc2ccccc2)c(=O)[nH]c1=O	2%	5%	7	7%	-8
SMILES	AmpC detergent	AmpC inh no detg	CHX counter	NS1 inh	Shiga inhibitor
Cc1ccc(NC(=O)c2ccc3c(c2)C(=O)N(CC2CCCO2)C3=O)cc1C (stereo not drawn)	7%	42%	45*	-4%	67*
CC(=O)Nc1ccc(-c2nc3cc(Cl)ccc3o2)cc1	0%	-20%	52*	-21%	109*
CC(c1ccccc1)N(C)C(=O)CSc1nnc(C2CC2)n1C1CC1 (stereo not drawn)	3%	1%	nt	nt	nt
Clc1ccc(-c2nnc(SCc3nc4ccccc4[nH]3)o2)c(Cl)c1	-6%	-34%	17*	4%	32
COc1cc(O)c2c(c1)OC(c1ccc(O)cc1)CC2=O (stereo not drawn)	7%	-37%	1	2%	-8
Cc1cccc(-n2ncc3c2CCCC3NC(=O)Cn2cccn2)c1C (stereo not drawn)	0%	-10%	19*	-2%	10
O=C(O)C1Cc2ccccc2CN1C(=O)CCl (stereo not drawn)	-12%	-11%	-4	nt	22
COc1ccc2c(c1)CC/C2=N\OC(=O)c1ccccc1OC	-3%	-3%[2.29 µM]	38*	-81%	90*
CC1CCc2c(sc(NC(=O)Cn3nnc(-c4ccc(C(F)(F)F)cc4)n3)c2C#N)C1 (stereo not drawn)	1%	nt	nt	nt	nt
COc1ccc(/C(O)=C2/C(=O)C(=O)N(CCN3CCOCC3)C2c2ccccn2)cc1 (stereo not drawn)	-14%	27%	33*	8%	54*
Nc1cccc(NC(=O)c2cccs2)c1	-13%	-29%	15*	5%	20
Cc1sc2ncnc(SCC(=O)c3cccs3)c2c1C	-11%	-53%	35*	-1%	72*
CC(=O)N(C)c1ccc(NC(=O)/C=C/c2ccccc2Cl)cc1	2%	7%	80*	-7%	41*
O=C(Nc1ccccc1)c1cc2c(-c3ccccc3)nn(-c3ccccc3)c2s1	23%	nt	nt	nt	nt
N=C1C(c2nc3ccccc3[nH]2)=C(O)CN1c1ccccc1	?	-15%	10	-7%	19
Cn1c(=O)c(C(=O)COC(=O)c2cc(-c3ccco3)nc3ccccc23)c(N)n(CC2CC2)c1=O	?	37%	22*	?	31
O=C(O)CCSC(=S)N1CCOCC1	2%	-8%	-1	1%	-10
O=C(Nc1ccccc1)Nc1cc(Cl)cc(Cl)c1	-7%	-52%	25	-144%	39
CCC(=O)Nc1ccc(NC(=O)c2cccc(OC)c2)nc1	-1%	-23%	23*	-1%	24*
Cc1ccc2[nH]c(=O)c(-c3noc(-c4ccncc4)n3)cc2c1	nt	nt	nt	13%	nt
Cc1cc(Sc2nnc(/N=C/N(C)C)s2)c2ccccc2n1	1%	41%	-1	-40%	-15
CCc1ccc(/C=C2\Oc3ccc(C(=O)OC)cc3C2=O)cc1	-9%	-28%	-1	8%	-13
O=C(C#Cc1ccccc1)Nc1cccc(F)c1	1%	-33%	60*	-69%	128*
N#C/C(=C\c1cccs1)C(=O)NCc1ccco1	-7%	-4%	39*	-4%	56*
